Data on 30 compounds can be found in PubChem BioAssay (NCATS).

Each structure is given as a SMILES string. Several values for one entry are separate records, joined by “and”; a condition that tells them apart may be missing. Identical values can stand only once. Results filed as inconclusive are left out. Activity calls are given as the source filed them. Unless noted, the call rests on the fitted dose curve; in most records, active means well fitted curve in the direction sought with a large enough effect; inconclusive means small, poorly fitted or top-dose-only effect, or another doubt; inactive means no such curve, though single readings can be large; an effect the other way counts as inactive or inconclusive.

For experiment [1], the target named is Transient receptor potential cation channel subfamily V member 1 (Homo sapiens) (UniProt Q8NER1). Briefly: HTS Assay for Compounds that Act as Enhancers of the Vanilloid Receptor 1 (AID 488979). Further: 0% is about no effect. A digest of the protocol:
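Calcium influx kinetics via Fluo-8 (480/520 nm) in TRPV1-expressing cells, 2000/well cultured overnight at 35.5C. Compound-alone read 3 min (agonist phase), followed by EC20 capsaicin challenge for 2 min (enhancer phase).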

For experiment [2], the target named is Thyrotropin receptor (Homo sapiens) (UniProt P16473). Put plainly: qHTS Assay for Antagonists of the Thyroid Stimulating Hormone Receptor (AID 488980). Further: series mostly up to about 58 µM; 0% is about no effect. A digest of the protocol: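 Cells expressing human TSHR (HEK293) are dispensed in HBSS/HEPES containing 70 uM RO 20-1724, compound is added, then TSH at EC80 (4 nM final). Antibody in lysis buffer follows, 30 minutes at room temperature before HTRF detection.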
Chain of Thyrotropin receptor (Homo sapiens) (P16473 whole entry, looked up): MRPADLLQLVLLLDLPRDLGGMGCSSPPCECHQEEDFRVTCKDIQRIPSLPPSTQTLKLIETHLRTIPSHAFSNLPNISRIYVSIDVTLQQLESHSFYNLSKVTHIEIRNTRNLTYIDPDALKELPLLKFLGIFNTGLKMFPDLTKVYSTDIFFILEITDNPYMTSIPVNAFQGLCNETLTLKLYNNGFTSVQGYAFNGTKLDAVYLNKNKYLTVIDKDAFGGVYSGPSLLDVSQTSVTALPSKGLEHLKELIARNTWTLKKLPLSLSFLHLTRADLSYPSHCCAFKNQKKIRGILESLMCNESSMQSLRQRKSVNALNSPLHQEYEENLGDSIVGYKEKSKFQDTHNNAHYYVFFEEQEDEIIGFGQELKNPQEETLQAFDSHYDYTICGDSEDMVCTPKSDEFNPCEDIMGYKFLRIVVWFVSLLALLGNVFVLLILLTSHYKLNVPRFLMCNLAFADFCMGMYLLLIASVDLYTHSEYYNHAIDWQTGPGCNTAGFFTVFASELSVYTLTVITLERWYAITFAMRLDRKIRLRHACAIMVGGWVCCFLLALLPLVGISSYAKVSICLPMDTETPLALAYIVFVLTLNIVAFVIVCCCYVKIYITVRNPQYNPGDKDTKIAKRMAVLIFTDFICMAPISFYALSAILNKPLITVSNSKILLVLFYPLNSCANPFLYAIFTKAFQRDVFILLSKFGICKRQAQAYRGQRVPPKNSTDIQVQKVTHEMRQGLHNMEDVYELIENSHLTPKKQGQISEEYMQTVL
In general terms: In qHTS, concentration-response curves come from the screen itself.

Experiment [3] has as its target D(1A) dopamine receptor (Homo sapiens) (UniProt P21728). Briefly: HTS Assay for Allosteric Agonists of the Human D1 Dopamine Receptor: Primary Screen for Agonists (AID 488981). Further: potency means the concentration at half of the fitted maximal effect. On activation: 0% is about no effect. An outline of the steps: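 Calcium flux in an inducible, force-coupled HEK293 Trex D1 line (overnight at 30 C): agonist mode is the 180 s kinetic read after compound; potentiator mode is the following 180 s read after dopamine at EC20.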

Experiment [4] can be described thus: Validation screen for small molecules that induce genotoxicity in human embryonic kidney (HEK293T) cells expressing luciferase-tagged ELG1 (AID 493106). Further: 0% is about no effect. An outline of the steps: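 HEK293T cells expressing luciferase-tagged ELG1, 2,000 cells/well, exposed to compound 16 hr at 37 °C, 5% CO2. Luciferase read after ONE-Glo, 30 min at room temperature; increased signal indicates genetic stress.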

The target of experiment [5] is Thyrotropin-releasing hormone receptor (Homo sapiens) (UniProt P34981). Briefly: qHTS for Small Molecule Agonists and Allosteric Enhancers of Human TRH Receptor: Validation Screen for Agonists (AID 493127;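 active means calcium activation more than 3 SD above the typical response in the agonist read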; further: 0% is about no effect). As to conditions: TRH receptor agonist cell assay; at 2 µM; stronger effect = higher value. An outline of the steps: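 TRHR cells loaded with fluo-8 calcium dye; FDSS kinetic fluorescence (Ex 480/Em 530) read at 1 s/cycle after 23 nL compound addition. Agonist-mode calcium response recorded before the 10 nM TRH (EC20) addition.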
Chain of Thyrotropin-releasing hormone receptor (Homo sapiens) (P34981 whole entry, looked up): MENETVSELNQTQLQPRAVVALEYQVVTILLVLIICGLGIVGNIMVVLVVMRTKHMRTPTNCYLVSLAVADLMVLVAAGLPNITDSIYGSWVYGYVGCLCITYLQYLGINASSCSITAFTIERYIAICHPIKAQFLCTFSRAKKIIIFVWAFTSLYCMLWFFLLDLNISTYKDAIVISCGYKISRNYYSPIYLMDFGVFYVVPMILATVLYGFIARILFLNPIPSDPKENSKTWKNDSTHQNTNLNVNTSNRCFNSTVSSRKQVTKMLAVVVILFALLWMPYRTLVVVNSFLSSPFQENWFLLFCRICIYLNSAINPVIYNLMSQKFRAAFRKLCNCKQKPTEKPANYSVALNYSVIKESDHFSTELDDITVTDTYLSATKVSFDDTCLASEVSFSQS

A short description of experiment [6]: Nrf2 qHTS screen for inhibitors: Validation (AID 493153; active means well fitted inhibition curve with a large enough effect in the main read-out, with a control signal flat, not every such curve was filed as active). As to conditions: viability change: measured here: cytotoxicity max response. An outline of the steps: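 A549 cells carrying ARE-firefly luciferase reporter, 5000 cells/well in 5% FBS OPTI-MEM, treated with compound over a concentration series for 18-24 h at 37 C. Luciferase luminescence gave Nrf2 activity; CellTiter-Fluor fluorescence gave viability.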

Experiment [7] in a line: qHTS for Inhibitors of Cell Surface uPA Generation: Validation Assay (AID 493164). Further: 0% is about no effect. An outline of the steps: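 RAW 264.7 cells (4000/well) were plated overnight, then exposed for 18 h at 37 C, 5% CO2 to compounds in a 7-point 1:5 titration (2.45 nM–38.3 uM final). Intracellular ATP was read by ATP-Lite luminescence.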
Experiment [8] concerns the target Galactokinase (Homo sapiens) (UniProt P51570). Put plainly: qHTS Validation Assay for Inhibitors of Human Galactokinase (GALK) (AID 493189). Further: 0% is about no effect. An outline of the steps:
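Compounds were pin-transferred into ATP buffer, then GALK-galactose mix was added (final 5 nM enzyme, 100 uM galactose, 35 uM ATP). After 1 h at room temperature, remaining ATP was measured luminescently.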

For experiment [9], the target named is Peptidyl-prolyl cis-trans isomerase NIMA-interacting 1 (Homo sapiens) (UniProt Q13526). Put plainly: qHTS Validation Assay to Find Inhibitors of Pin1 (AID 504536; active means well fitted inhibition curve with a large enough effect in the polarisation, with a control signal flat, not every such curve was filed as active; the % refers to the polarisation;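 further: 0% = full Pin1 enzyme wells and -100% = no-enzyme wells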). A digest of the protocol:
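Fluorescence polarization competition: compounds (titration) displace HiFluor-488-labeled Pin1-1b peptide from Pin1 (0.3 uM final) in pH 7.5 HEPES buffer with DTT, 10 min at room temperature; %Activity normalized to no-enzyme wells, curves fitted.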

Experiment [10] addresses Phosphoglycerate kinase, glycosomal (Trypanosoma brucei brucei) (UniProt P07378). Briefly: qHTS Validation Assay to Find Inhibitors of Phosphoglycerate Kinase (AID 504547).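 Further: control wells lack PGK and mark full inhibition.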 A digest of the protocol:
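Inhibition of the enzyme is judged by a Kinase-Glo Plus luminescent signal following a one-hour incubation at room temperature. Because 1,3-BPG is unstable, it is made in situ by GAPDH at 100nM final; no-PGK wells define the baseline.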

Experiment [11] has as its target phosphoglycerate mutase (Leishmania major) (UniProt Q4Q090). Briefly: qHTS Validation Assay to Find Inhibitors of Phosphoglycerate Mutase (AID 504548).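 Further: end-point luminescence from Kinase-GloPlus after the PGAM reaction; series mostly up to about 58 µM; on the % scale 0 is the no-effect control and ±100 the full control effect.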 A digest of the protocol: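 L. major PGAM (1.25nM final) was added to substrate buffer and pinned compound, incubated 45 minutes at room temperature, then Kinase-GloPlus added; luminescence read after 10 minutes. Buffer: 100 mM TEA pH 7.6, 5 mM MgCl2, 0.01% Tween-20.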

For experiment [12], the target named is Ubiquitin carboxyl-terminal hydrolase 1 (Homo sapiens) (UniProt O94782). Put plainly: Inhibitors of USP1/UAF1: Pilot qHTS (AID 504865). Further: nearly all actives have a fitted effect of over 35% in size. Further: potency means the concentration at half of the fitted maximal effect. An outline of the steps:
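Kinetic fluorescence assay: 1nM USP1/UAF1, 15 min compound preincubation, then 150nM Ub-Rho; 480/540 nm.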

Experiment [13] in a line: Validation screen for small molecules that induce DNA re-replication in SW480 colon adenocarcinoma cells (AID 504364). Further: 0% is about no effect. An outline of the steps:
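SW480 cells (250/well) exposed 48 h at 37 C, 5% CO2, then Hoechst-stained 40 min. Nuclear DNA content imaged by fluorescence scanning (405 nm excitation, 500-530 nm emission); re-replication scored as increased nuclei with elevated intensity.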

Experiment [14] deals with ATPase family AAA domain-containing protein 5 (Homo sapiens) (UniProt Q96QE3). Put plainly: Validation screen for small molecules that inhibit ELG1-dependent DNA repair in human embryonic kidney (HEK293T) cells expressing luciferase-tagged ELG1 (AID 493107). Further: nearly all actives have a fitted effect of over 70% in size. Further: potency means the concentration at half of the fitted maximal effect. A digest of the protocol: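 HEK293T cells expressing luciferase-tagged ELG1, 2,000 per well, treated with 5-fluorouridine plus compound for 16 h at 37 C. ONE-Glo luminescence after 30 min at room temperature reports ELG1 reporter level.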
Chain of ATPase family AAA domain-containing protein 5 (Homo sapiens) (Q96QE3 whole entry, looked up, the tested form may be a part): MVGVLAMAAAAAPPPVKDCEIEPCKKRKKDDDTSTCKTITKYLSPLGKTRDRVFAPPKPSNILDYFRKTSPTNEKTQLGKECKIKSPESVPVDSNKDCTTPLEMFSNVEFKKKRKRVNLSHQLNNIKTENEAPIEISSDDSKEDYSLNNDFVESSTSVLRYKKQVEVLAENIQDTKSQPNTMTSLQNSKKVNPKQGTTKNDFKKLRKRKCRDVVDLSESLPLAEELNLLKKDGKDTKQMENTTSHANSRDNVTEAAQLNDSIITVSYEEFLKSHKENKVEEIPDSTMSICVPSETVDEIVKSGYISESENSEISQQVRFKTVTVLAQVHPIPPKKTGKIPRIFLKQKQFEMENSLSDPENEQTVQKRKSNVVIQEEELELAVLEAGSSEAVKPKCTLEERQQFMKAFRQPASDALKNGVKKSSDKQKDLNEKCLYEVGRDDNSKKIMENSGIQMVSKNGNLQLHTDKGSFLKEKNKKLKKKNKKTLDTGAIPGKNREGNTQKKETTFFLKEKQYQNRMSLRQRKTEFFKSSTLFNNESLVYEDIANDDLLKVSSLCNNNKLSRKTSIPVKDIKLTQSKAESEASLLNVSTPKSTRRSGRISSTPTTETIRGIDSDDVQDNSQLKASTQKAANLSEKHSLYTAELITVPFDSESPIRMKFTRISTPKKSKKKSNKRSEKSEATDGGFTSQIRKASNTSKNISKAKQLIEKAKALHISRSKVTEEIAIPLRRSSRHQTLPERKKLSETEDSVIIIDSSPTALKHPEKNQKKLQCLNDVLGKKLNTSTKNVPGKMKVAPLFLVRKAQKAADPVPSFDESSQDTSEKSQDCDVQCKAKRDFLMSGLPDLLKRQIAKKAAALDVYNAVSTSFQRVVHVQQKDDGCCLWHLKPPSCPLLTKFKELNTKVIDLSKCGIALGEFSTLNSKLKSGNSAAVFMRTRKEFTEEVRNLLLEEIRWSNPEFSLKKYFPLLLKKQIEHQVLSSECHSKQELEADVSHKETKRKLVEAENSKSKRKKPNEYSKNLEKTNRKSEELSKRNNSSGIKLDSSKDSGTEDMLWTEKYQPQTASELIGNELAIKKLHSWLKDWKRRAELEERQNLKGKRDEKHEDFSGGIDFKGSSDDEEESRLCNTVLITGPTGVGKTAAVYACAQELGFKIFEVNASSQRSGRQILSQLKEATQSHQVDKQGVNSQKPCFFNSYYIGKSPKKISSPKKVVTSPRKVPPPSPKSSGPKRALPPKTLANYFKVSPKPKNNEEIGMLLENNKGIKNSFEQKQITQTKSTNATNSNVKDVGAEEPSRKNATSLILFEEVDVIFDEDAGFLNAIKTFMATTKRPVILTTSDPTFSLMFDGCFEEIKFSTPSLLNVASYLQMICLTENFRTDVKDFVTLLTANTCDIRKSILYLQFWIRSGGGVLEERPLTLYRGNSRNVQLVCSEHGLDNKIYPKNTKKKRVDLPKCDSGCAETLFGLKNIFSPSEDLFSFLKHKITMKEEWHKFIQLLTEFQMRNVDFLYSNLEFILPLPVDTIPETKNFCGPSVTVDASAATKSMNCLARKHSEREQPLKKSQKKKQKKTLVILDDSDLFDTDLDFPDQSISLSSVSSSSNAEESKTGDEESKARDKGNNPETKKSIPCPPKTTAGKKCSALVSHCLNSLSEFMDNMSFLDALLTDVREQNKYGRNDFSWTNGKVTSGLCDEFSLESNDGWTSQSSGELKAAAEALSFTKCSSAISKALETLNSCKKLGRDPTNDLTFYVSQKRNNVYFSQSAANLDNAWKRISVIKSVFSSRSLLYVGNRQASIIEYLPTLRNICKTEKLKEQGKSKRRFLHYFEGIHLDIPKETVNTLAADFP

The nature of experiment [15]: qHTS for Inhibitors of ATXN expression: Validation of Cytotoxic Assay (AID 588349). Further: on the % scale 0 is the no-effect control and ±100 the full control effect. A digest of the protocol:
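HEK293 cells treated with titrated compound for 72 hr at 37 degrees C; viability read as intracellular ATP by CellTiter Glo luminescence.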

Experiment [16] in a line: Inducers of the Endoplasmic Reticulum Stress Response (ERSR) in human glioma: Validation (AID 504836). Further: 0% is about no effect. An outline of the steps: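 ERSR induction read as luciferase luminescence (Bright-Glo, 10 min at room temperature) in stably transfected human U87-MG glioma cells exposed to compounds for 16 h, using GRP78 as sensor.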
Experiment [17] has as its target D(1A) dopamine receptor (Homo sapiens) (UniProt P21728). Briefly: HTS Assay for Allosteric Agonists of the Human D1 Dopamine Receptor: Primary Screen for Antagonists (AID 488983).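 Further: calcium flux response to an EC80 dopamine challenge measured with no-wash dye; on the % scale 0 is the no-effect control and ±100 the full control effect; nearly all actives have a fitted effect of over 65% in size.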 An outline of the steps: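 Tetracycline-induced HEK293 T-REx D1 line, force-coupled to calcium flux, read with no-wash calcium dye. Compound added after 10 s baseline, read 180 s for agonism, then EC80 dopamine added and read a further 180 s.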

The target in experiment [18] is ATP-dependent 6-phosphofructokinase (Trypanosoma brucei brucei) (UniProt O15648). Briefly: qHTS Assay to Find Inhibitors of T. brucei phosphofructokinase: hit validation (AID 492961).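 Further: luminescence reports ADP formed as PFK phosphorylates fructose-6-phosphate with ATP; series mostly up to about 51 µM; on the % scale 0 is the no-effect control and ±100 the full control effect.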 A digest of the protocol:
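Measures ADP output of PFK (1.25 nM) at 0.1 mM ATP, 0.5 mM F6P, pH 8.0 TEA buffer with 5 mM MgCl2. No-enzyme wells define full inhibition; uninhibited enzyme wells define zero.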

Chain of Transient receptor potential cation channel subfamily V member 1 (Homo sapiens) (Q8NER1 whole entry, looked up): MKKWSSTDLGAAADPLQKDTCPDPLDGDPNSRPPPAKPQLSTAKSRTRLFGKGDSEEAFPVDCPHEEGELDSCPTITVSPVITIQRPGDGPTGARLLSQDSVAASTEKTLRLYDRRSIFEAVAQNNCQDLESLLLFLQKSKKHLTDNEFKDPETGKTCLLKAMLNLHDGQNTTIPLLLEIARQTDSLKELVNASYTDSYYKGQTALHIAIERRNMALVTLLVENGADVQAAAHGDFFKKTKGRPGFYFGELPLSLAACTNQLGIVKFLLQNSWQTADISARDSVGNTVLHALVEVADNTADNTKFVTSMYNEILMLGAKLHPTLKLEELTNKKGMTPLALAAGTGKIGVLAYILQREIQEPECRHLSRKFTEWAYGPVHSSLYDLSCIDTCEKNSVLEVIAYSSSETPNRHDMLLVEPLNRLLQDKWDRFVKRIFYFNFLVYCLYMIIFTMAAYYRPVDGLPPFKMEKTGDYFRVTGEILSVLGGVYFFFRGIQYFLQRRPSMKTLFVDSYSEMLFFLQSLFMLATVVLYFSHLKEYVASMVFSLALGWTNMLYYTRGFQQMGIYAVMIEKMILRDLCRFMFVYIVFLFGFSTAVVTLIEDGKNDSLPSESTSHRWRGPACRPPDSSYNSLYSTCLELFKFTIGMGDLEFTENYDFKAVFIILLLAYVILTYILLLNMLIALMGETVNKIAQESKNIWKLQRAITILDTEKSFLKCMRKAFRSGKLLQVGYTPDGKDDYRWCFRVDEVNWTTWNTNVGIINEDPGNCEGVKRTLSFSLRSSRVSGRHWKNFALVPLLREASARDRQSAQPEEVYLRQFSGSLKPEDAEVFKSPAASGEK
Chain of Peptidyl-prolyl cis-trans isomerase NIMA-interacting 1 (Homo sapiens) (Q13526 whole entry, looked up): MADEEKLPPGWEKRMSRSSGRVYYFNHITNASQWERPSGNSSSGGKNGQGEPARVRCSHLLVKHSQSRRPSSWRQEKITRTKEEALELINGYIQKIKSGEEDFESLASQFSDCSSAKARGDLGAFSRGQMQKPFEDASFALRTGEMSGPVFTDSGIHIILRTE
Chain of Galactokinase (Homo sapiens) (P51570 whole entry, looked up): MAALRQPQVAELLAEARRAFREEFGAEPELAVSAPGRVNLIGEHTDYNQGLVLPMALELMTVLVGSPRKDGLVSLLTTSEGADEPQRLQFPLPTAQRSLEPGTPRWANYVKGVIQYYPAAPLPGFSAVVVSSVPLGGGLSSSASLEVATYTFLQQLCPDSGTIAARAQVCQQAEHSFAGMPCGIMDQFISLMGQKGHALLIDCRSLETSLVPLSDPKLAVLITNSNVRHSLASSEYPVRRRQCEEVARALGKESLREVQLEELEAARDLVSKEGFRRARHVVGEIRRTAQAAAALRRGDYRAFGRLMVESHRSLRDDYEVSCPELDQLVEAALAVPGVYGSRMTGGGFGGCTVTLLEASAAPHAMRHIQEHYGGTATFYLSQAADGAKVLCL
Chain of D(1A) dopamine receptor (Homo sapiens) (P21728 whole entry, looked up): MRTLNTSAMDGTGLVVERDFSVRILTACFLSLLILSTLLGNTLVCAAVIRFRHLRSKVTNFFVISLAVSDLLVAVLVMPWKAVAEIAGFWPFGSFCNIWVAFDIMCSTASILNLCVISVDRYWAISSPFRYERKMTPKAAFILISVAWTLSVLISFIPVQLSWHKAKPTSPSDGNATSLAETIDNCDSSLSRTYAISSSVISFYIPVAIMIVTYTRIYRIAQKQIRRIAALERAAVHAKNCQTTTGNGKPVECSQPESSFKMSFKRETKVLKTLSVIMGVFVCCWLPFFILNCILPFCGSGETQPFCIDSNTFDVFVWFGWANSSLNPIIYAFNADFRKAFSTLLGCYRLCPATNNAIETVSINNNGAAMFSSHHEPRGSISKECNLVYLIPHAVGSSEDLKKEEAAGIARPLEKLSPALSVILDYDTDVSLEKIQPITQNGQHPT

Take `c1ccc(CCCN2CCN(CCOC(c3ccccc3)c3ccccc3)CC2)cc1`: the result in [1], in [2], in [4], in experiment [6], in experiment [7] and in experiment [8] was inactive. The compound was called inactive in experiment [9], in experiment [10] and in [11]. Further, the Potency result in [3] and in experiment [12] was “inactive” each time. The activation in [5] was 0.0625% (inactive). In experiment [6], the viability change is -4.56%.

Consider `Cc1nc(-c2ccc(-c3ccc(C(=O)N4CCc5cc6c(cc54)C4(CCN(C)CC4)CO6)cc3)c(C)c2)no1`, for which the result in experiment [1], in experiment [2], in experiment [8] and in experiment [13] was inactive. Besides, the activation in experiment [5] is 1.44% (inactive).

`c1ccc2sc(C3(N4CCCCC4)CCCCC3)cc2c1`: the outcome in experiment [1], in [2], in experiment [4], in experiment [6], in [7] and in experiment [8] was inactive. The result in experiment [13], in experiment [9], in experiment [10], in experiment [11] and in experiment [15] was inactive. Further, the Potency result in experiment [3], in experiment [14] and in experiment [12] was “inactive” throughout. In addition, the activation in experiment [5] is -13.1% (inactive). Also, the viability change in [6] is -6.89%.

`CN[C@@H]1C[C@@H](c2ccc(Cl)c(Cl)c2)c2ccccc21`: the call in experiment [2], in experiment [4], in [6], in experiment [7], in experiment [8] and in [13] was inactive. Also, the call in experiment [9], in [10] and in experiment [11] was inactive. For the same compound, the values for the Potency in experiment [3] and in experiment [14] were 12.6 µM (active) and 23.1 µM (active), respectively. Besides, the activation in experiment [5] was 29.8% (inactive). Besides, the viability change in [6] was determined as 3.66%. Moreover, the Potency result in experiment [16] and in experiment [12] was “inactive” in each case.

Regarding `Clc1cnc(Oc2ccc(Oc3ncc(Cl)cc3Cl)cc2)c(Cl)c1`, the outcome in experiment [1], in experiment [2], in experiment [4], in experiment [6], in experiment [7] and in experiment [8] was inactive. In addition, the result in experiment [13], in [9], in experiment [10], in [11] and in experiment [15] was inactive. Moreover, the Potency entry in [3], in experiment [17], in experiment [14], in experiment [16] and in experiment [12] was “inactive” each time. Further, the viability change in experiment [6] amounted to 3.25%.

On to `COC(=O)c1cncn1C(C)c1ccccc1` (stereo not given), for which, in experiment [12], the Potency result is “inactive”.

With `Cc1ccc(Cl)c(O)c1`, the Potency entry in [18] and in experiment [12] was “inactive” each time.

As for `C#CC1(O)CCC2C3CCC4=CC(=O)CCC4(C)C3CCC21C` (stereo not given), the Potency result in experiment [18] is “inactive”. Also, in experiment [12], the Potency is 50.1 µM (active).

With `C/C=C(/C)C(=O)O[C@H]1C(C)=C2[C@H]([C@@H]1OC(=O)CCCCCCC)[C@@](C)(OC(C)=O)C[C@H](OC(=O)CCC)[C@@]1(O)[C@H]2OC(=O)[C@@]1(C)O`, the call in [4], in experiment [7], in experiment [10] and in experiment [11] was inactive.

With `O=[N+]([O-])c1ccc([As](=O)(O)O)cc1`, the Potency result in [18] and in experiment [12] was “inactive” throughout.

On to `O=C(O)CCCOc1ccc(Cl)cc1Cl`, for which, in experiment [12], the Potency entry was “inactive”.

In the case of `CC(C)C[C@H](NC(=O)[C@@H](O)[C@H](N)Cc1ccccc1)C(=O)O`, the Potency result in experiment [16] was “inactive”.

For the compound `CCOC(=O)c1cncn1[C@H](C)c1ccccc1`, in experiment [12], the Potency result is “inactive”.

As for `CC(=O)OCC1=C(C(=O)O)N2C(=O)[C@@H](N)[C@@H]2SC1`, the Potency entry in experiment [18] and in experiment [12] was “inactive” in each case.

For `CCCCCCCCCC(CC)c1ccc(S(=O)(=O)O)cc1` (stereo not given), in [18], the Potency entry is “inactive”. In addition, the Potency in experiment [12] is 79.4 µM (active).

Take `CN1C(=O)CC[C@H]1c1cccnc1`: the Potency result in [16] was “inactive”.

On to `CCN(CC)CCNC(=O)c1ccc(NC(C)=O)cc1`, for which, in experiment [16], the Potency entry was “inactive”.

As to `CN(C)[C@@H]1C(=O)C(C(N)=O)=C(O)[C@@]2(O)C(=O)C3=C(O)c4c(O)cccc4[C@@](C)(O)[C@H]3[C@H](O)[C@@H]12`, the Potency result in experiment [18] and in experiment [12] was “inactive” each time.

`NC(CO)C(=O)NNCc1ccc(O)c(O)c1O` (stereo not given): in [16], the Potency entry was “inactive”.

In the case of `C1CCC(NC2CCCCC2)CC1`, the Potency entry in experiment [18] and in experiment [12] was “inactive” throughout.

On to `NCCS`, for which the Potency entry in [16] is “inactive”.

Take `O=C1C(I)=CC(=C(c2cc(I)c(O)c(I)c2)c2ccccc2C(=O)O)C=C1I`: the Potency in experiment [12] is 25.1 µM (active).

On to `NC1=NC(=O)N2CC12` (stereo not given), for which the Potency entry in [18] and in experiment [12] was “inactive” throughout.

Consider `Cc1cc(O)ccc1Cl`, for which the Potency entry in experiment [18] and in experiment [12] was “inactive” each time.

On to `CCN(CC)CCn1c(=O)c(Cc2ccc(OC)cc2)nc2ccccc21`, for which, in experiment [16], the Potency entry is “inactive”.

For `CCCCCCCCCCCCCCCC[N+](C)(C)C`, the Potency result in [18] was “inactive”. Also, the Potency in [12] is 22.4 µM (active) and 31.6 µM (active).

In the case of `CS(=O)(=O)Nc1ccc([N+](=O)[O-])cc1Oc1ccccc1`, the Potency result in experiment [16] is “inactive”.

For `CC1=C(/C=C/C(C)=C/C=C/C(C)=C/C(=O)O)C(C)(C)CCC1`, the Potency entry in experiment [16] was “inactive”.

For the compound `C[C@]12CCC(=O)C(O)=C1CC[C@@H]1[C@H]3CCC(=O)[C@@]3(C)CC[C@@H]12`, the Potency entry in experiment [18] and in experiment [12] was “inactive” each time.

With `CCC(=O)OC1CCC2C3CCC4=CC(=O)CC[C@@]4(C)C3CC[C@]12C` (stereo not given in full), the Potency result in experiment [12] is “inactive”.
